Data as given in PubChem BioAssay (NCI).
About 79,000 compounds went through this panel and 15% of them were active in at least one assay; those are over-represented in the sample as a whole. A number with no mark means an inactive call. Calls of active or inactive are those of the source. No stated cut-off is given here; in the data, active means growth inhibition above about 70%; inactive means the rest.

Experiment: NCI Yeast Anticancer Drug Screen. Data for the rad50 strain (AID 155);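 further: 0% = growth of vehicle-only cultures of the same strain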
Settings: S. cerevisiae rad50 strain growth inhibition; at 50.0 µM; hits give high values
Summary of the method: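 Relative growth inhibition (compound vs vehicle) was measured in yeast with a defined repair-gene alteration.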

Compound | growth inhibition
Cc1ccc(-c2nnc(C)o2)cc1 | 5.55%
CCCCCCCCOCCS(=O)(=O)O | 13.4%
CC(=O)NC(CSC1=C2NC(=O)\C=C/C=C/C=C\C(C)C(O)CC(=O)/C(C)=C\CC(O)/C=C/C(C)C(O)C(C)C=C(C)C(=O)c3c(O)c(C)cc(c3C1=O)C2=O)C(=O)O (stereo not drawn) | 1.1%
Cc1ccc(S(=O)(=O)Nc2ccc3nc(C)oc3c2)cc1 | 26.4%
CC(NC(=O)NCCCl)c1cccc2ccccc12 (stereo not drawn) | -7.25%
CN(C)C(=S)Oc1ccc([N+](C)(C)C)cc1 | -3.7%
CSc1cc(/C=C/c2ccccc2)ccc1N | 1%
Cc1ccc(N=Cc2ccc(C(N)=S)cc2)cc1 | 7.05%
CC(NC(=O)CN)C(=O)O (stereo not drawn) | -43.4%
NC1CCCCC1N.O=NN1CCCCCC1(P(=O)([O-])[O-])P(=O)([O-])[O-].[Na+].[Pt+2] | -34.9%
Clc1ccc2cc(Cl)c3ccccc3c2c1 | -17.4%
CC1(C)OC2OC(C3CC3)C(O)C2O1 (stereo not drawn) | -4.1%
CCOC(=O)NCc1cccc2ccccc12 | 3.2%
CCOC(=O)/C=C/n1c2ccccc2c(=O)c2cc(OC)ccc21 | -3.25%
OC(C/C(=N\Nc1ccccc1)c1ccc(F)cc1)(C(F)(F)F)C(F)(F)F | 98.3% (active)
O=C(O)CCCCC1CCCC1 | 43.4%
COc1cccc(CCC(=O)O)c1 | -11.7%
Cc1ccc(N=C=C(c2ccc(Cl)cc2)c2ccc(Cl)cc2)cc1 | 73.2% (active)
